# Tested on: not listed separately
# Assay: hepatitis C replication reporter changes, two-sided – Huh7 cells, luciferase reporter, HCV replication inhibitor project, primary screen (AID 1109);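 further: huh7 hepatoma cells harbouring a luciferase neomycin HCV replicon reporter; luciferase luminescence as measure of HCV replicon replication; test concentration not given here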
# Conditions: Huh7 HCV replicon luciferase reporter, 48 h; higher = more signal
row,SMILES,z-score
1,CCOC(=O)C[C@H]1[C@H](OC(=O)c2ccc(C(=O)c3ccccc3)cc2)[C@@H](NC(=O)c2ccccc2)c2cc(OCCCO)ccc2N1C(=O)c1ccc2ccccc2n1,-1.16
2,O=C(c1ccccc1)N1C(=O)[C@@]2(Cc3ccccc31)N=C(c1ccc(OCCCO)cc1)O[C@H]2c1ccccc1,-2.77
3,Cc1ccc(N2C(=O)c3ccccc3[C@@H](C(=O)NC3CC3)[C@@H]2c2ccc(CO)cc2)nc1,-0.312
4,[N-]=[N+]=Nc1ccccc1[C@@H]1OC(c2ccc(OCCCO)cc2)=N[C@]1(CCS(=O)(=O)c1ccccc1)C(N)=O,0.272
5,COC(=O)C(CC#Cc1ccc2c(c1)[C@]1(C(=O)N2)[C@H](C(=O)Nc2nc3ccccc3s2)[C@H]2C(=O)O[C@H](c3ccccc3)[C@H](c3ccccc3)N2[C@@H]1c1ccccc1OCCO)C(=O)OC,-2.55
6,CCOC(=O)C[C@H]1[C@H](OC(=O)c2ccc(C(=O)c3ccccc3)cc2)[C@@H](NC(=O)CC(C)C)c2cc(OCCCO)ccc2N1C(=O)c1ccc2ccccc2n1,-1.22
7,C=CC[C@]1(C(=O)NCc2ccccc2)N=C(c2ccc(OCCCO)cc2)O[C@H]1c1ccccc1N=[N+]=[N-],-0.368
8,OCCCC1=CC(c2cccs2)N(Cc2cc3c(cc2Br)OCO3)CC1 (stereo not given),-0.807
9,COc1ccc(C#Cc2ccc3c(c2)[C@]2(C(=O)N3)[C@H](C(=O)Nc3nc4ccccc4s3)[C@H]3C(=O)O[C@H](c4ccccc4)[C@H](c4ccccc4)N3[C@@H]2c2ccc(O)cc2)cc1,-1.04
10,NC(=O)[C@@H]1[C@H]2C(=O)O[C@H](c3ccccc3)[C@H](c3ccccc3)N2[C@H](c2ccc(O)cc2)[C@@]12C(=O)Nc1ccccc12,-1.1
11,CCCCC(CC)C(O)C1C=CC2C(=O)N(Cc3ccccc3)C(=O)C2N1n1cnnc1 (stereo not given),0.137
12,O=C1O[C@H](c2ccccc2)[C@H](c2ccccc2)N2[C@H]1[C@@H](C(=O)N1CCCCCCC1)[C@]1(C(=O)Nc3ccc(C#CCCO)cc31)[C@H]2c1ccccc1OCCO,-1.53
13,C=CCNC(=O)[C@H]1[C@@H]2C(=O)O[C@@H](c3ccccc3)[C@@H](c3ccccc3)N2[C@@H](c2ccccc2OCCO)[C@]12C(=O)Nc1ccc(C#CCCO)cc12,-2.26
14,COc1ccc(C#Cc2ccc3c(c2)[C@]2(C(=O)N3)[C@H](c3ccccc3OCCO)N3[C@H](c4ccccc4)[C@H](c4ccccc4)OC(=O)[C@H]3[C@@H]2C(=O)Nc2nc3ccccc3s2)cc1,-2.83
15,CN1C(=O)C2C=CC(C(O)C3CC=CCC3)N(N(c3ccccc3)c3ccccc3)C2C1=O (stereo not given),-0.155
16,O=C1O[C@@H](c2ccccc2)[C@@H](c2ccccc2)N2[C@@H](c3ccccc3OCCO)[C@]3(C(=O)Nc4ccccc43)[C@@H](C(=O)Nc3nc4ccccc4s3)[C@H]12,-3.25
17,O=C1NC(=O)C2C1C=CC(C(O)c1cc(C(F)(F)F)cc(C(F)(F)F)c1)N2Nc1ccccn1 (stereo not given),-0.345
18,O=C(N1CCCCC1)[C@]1(Cc2ccccc2)N=C(c2ccc(OCCCO)cc2)O[C@@H]1c1ccccc1,-3.4
19,CC(C)c1ccc(NN2C(C(O)c3ccc(B(O)O)cc3)C=CC3C(=O)N(c4ccccc4)C(=O)C32)cc1 (stereo not given),4.39
20,NC(=O)NCC#Cc1ccc2c(c1)[C@]1(C(=O)N2)[C@H](c2ccc(O)cc2)N2[C@H](c3ccccc3)[C@H](c3ccccc3)OC(=O)[C@H]2[C@@H]1C(=O)O,-0.708
21,Cc1ccccc1C(O)C1C=CC2C(=O)N(c3ccccc3)C(=O)C2N1Nc1ccc(C(C)C)cc1 (stereo not given),1.11
22,COc1ccc(CCNC(=O)[C@@H]2c3ccccc3C(=O)N(Cc3ccccc3Cl)[C@H]2c2ccc(CO)cc2)cc1,-1.37
23,O=C(NC1CC1)[C@@H]1c2ccccc2C(=O)N(Cc2ccccc2Cl)[C@H]1c1ccc(CO)cc1,-2.09
24,Cc1nc2cc(Br)ccc2c(=O)o1,-0.569
25,CCN(CC)c1ccc(N2CC=CC34O[C@@H]5C=CCCOC(=O)C5[C@H]3C(=O)N(CCCCCCO)[C@@H]4C2=O)cc1 (stereo not given in full),0.234

# Target: Left-right determination factor 2 (Homo sapiens) (UniProt O00292)
# Sequence (O00292 whole entry, looked up): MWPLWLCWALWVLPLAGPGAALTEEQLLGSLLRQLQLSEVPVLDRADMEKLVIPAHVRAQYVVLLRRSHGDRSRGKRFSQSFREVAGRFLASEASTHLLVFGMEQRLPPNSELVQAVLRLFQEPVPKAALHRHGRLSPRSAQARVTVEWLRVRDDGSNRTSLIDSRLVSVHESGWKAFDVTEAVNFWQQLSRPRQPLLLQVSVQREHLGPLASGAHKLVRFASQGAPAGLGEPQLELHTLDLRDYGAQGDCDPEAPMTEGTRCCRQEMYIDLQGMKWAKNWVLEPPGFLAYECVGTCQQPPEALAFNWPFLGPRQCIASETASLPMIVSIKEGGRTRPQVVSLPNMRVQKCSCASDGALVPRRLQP
# Assay: small molecules binding LEFTY2 protein – biochemical, small-molecule microarray, 635 nm fluorescence scan, primary screen (AID 1110)
# Conditions: higher = more signal
row,SMILES,composite z-score
1,CC(CO)N1C(=O)[C@@H]2C3C(=O)OCCC/C=C\[C@H]3OC23C=CCN(C(C)(C)C)C(=O)[C@@H]13 (stereo not given in full),-0.0466
2,CN1C(=O)C2C=CC(C(O)c3ccccc3)N(N(c3ccccc3)c3ccccc3)C2C1=O (stereo not given),0.618
3,C=CCOC(=O)[C@H]1[C@@H]2C(=O)O[C@@H](c3ccccc3)[C@@H](c3ccccc3)N2[C@@H](c2ccc(OCCOC(=O)[C@@H]3C[C@@H]4C(=O)N[C@@H](CCCCNC(C)=O)C(=O)N4[C@@H]3c3ccc(O)cc3)cc2)[C@]12C(=O)Nc1ccccc12,0.515
4,C[C@H]1C2[C@H](Cc3ccccc3)NC(=O)[C@]23C(=O)N[C@H](Cc2ccccc2)C(=O)N2CCC[C@H]2C(=O)NC/C=C\C/C=C/C3[C@@H]2O[C@]12C (stereo not given in full),0.203
5,CC(C)C(O)C1C=CC2C(=O)NC(=O)C2N1Nc1ccc(Cl)cc1Cl (stereo not given),-0.226
6,COC(=O)C(CC#Cc1ccc2c(c1)[C@]1(C(=O)N2)[C@H](C(=O)Nc2nc3ccccc3s2)[C@H]2C(=O)O[C@H](c3ccccc3)[C@H](c3ccccc3)N2[C@@H]1c1ccc(O)cc1)C(=O)OC,0.829
7,CC(C)C(O)C1C=CC2C(=O)N(c3ccccc3)C(=O)C2N1Nc1ccc([N+](=O)[O-])cc1 (stereo not given),-0.217
8,CC(C)C[C@@H]1NC(=O)[C@@H]2C[C@H](C(=O)NCc3ccc(F)cc3)[C@H](c3cccc(OCCO)c3)N2C1=O,0.0533
9,CCCC[C@H]1OB(O)C[C@H]2C1=C(COC)C[C@H]1C(=O)N(C)C(=O)[C@H]12,0.358
10,COCCOC(=O)N1C(=O)[C@@]2(c3cc(C#Cc4ccc(OC)cc4)ccc31)[C@H](c1ccccc1OCCO)N1[C@H](c3ccccc3)[C@H](c3ccccc3)OC(=O)[C@H]1[C@@H]2C(=O)NC[C@H](O)c1ccccc1,0.46
11,CCOC(=O)C[C@H]1[C@H](OC(=O)c2ccc(C(=O)c3ccccc3)cc2)[C@@H](NC(=O)c2ccccc2)c2cc(OCCCO)ccc2N1C(=O)c1ccc2ccccc2n1,0.495
12,O=C(c1ccccc1)N1C(=O)[C@@]2(Cc3ccccc31)N=C(c1ccc(OCCCO)cc1)O[C@H]2c1ccccc1,0.643
13,Cc1ccc(N2C(=O)c3ccccc3[C@@H](C(=O)NC3CC3)[C@@H]2c2ccc(CO)cc2)nc1,-3.3
14,[N-]=[N+]=Nc1ccccc1[C@@H]1OC(c2ccc(OCCCO)cc2)=N[C@]1(CCS(=O)(=O)c1ccccc1)C(N)=O,-0.109
15,COC(=O)C(CC#Cc1ccc2c(c1)[C@]1(C(=O)N2)[C@H](C(=O)Nc2nc3ccccc3s2)[C@H]2C(=O)O[C@H](c3ccccc3)[C@H](c3ccccc3)N2[C@@H]1c1ccccc1OCCO)C(=O)OC,0.286
16,CCOC(=O)C[C@H]1[C@H](OC(=O)c2ccc(C(=O)c3ccccc3)cc2)[C@@H](NC(=O)CC(C)C)c2cc(OCCCO)ccc2N1C(=O)c1ccc2ccccc2n1,0.592
17,C=CC[C@]1(C(=O)NCc2ccccc2)N=C(c2ccc(OCCCO)cc2)O[C@H]1c1ccccc1N=[N+]=[N-],0.201
18,OCCCC1=CC(c2cccs2)N(Cc2cc3c(cc2Br)OCO3)CC1 (stereo not given),-0.0241

row,SMILES,composite z-score
1,COc1ccc(C#Cc2ccc3c(c2)[C@]2(C(=O)N3)[C@H](C(=O)Nc3nc4ccccc4s3)[C@H]3C(=O)O[C@H](c4ccccc4)[C@H](c4ccccc4)N3[C@@H]2c2ccc(O)cc2)cc1,0.653
2,NC(=O)[C@@H]1[C@H]2C(=O)O[C@H](c3ccccc3)[C@H](c3ccccc3)N2[C@H](c2ccc(O)cc2)[C@@]12C(=O)Nc1ccccc12,-2.27
3,CCCCC(CC)C(O)C1C=CC2C(=O)N(Cc3ccccc3)C(=O)C2N1n1cnnc1 (stereo not given),-0.729
4,O=C1O[C@H](c2ccccc2)[C@H](c2ccccc2)N2[C@H]1[C@@H](C(=O)N1CCCCCCC1)[C@]1(C(=O)Nc3ccc(C#CCCO)cc31)[C@H]2c1ccccc1OCCO,1.91
5,C=CCNC(=O)[C@H]1[C@@H]2C(=O)O[C@@H](c3ccccc3)[C@@H](c3ccccc3)N2[C@@H](c2ccccc2OCCO)[C@]12C(=O)Nc1ccc(C#CCCO)cc12,0.607
6,COc1ccc(C#Cc2ccc3c(c2)[C@]2(C(=O)N3)[C@H](c3ccccc3OCCO)N3[C@H](c4ccccc4)[C@H](c4ccccc4)OC(=O)[C@H]3[C@@H]2C(=O)Nc2nc3ccccc3s2)cc1,0.464
7,CN1C(=O)C2C=CC(C(O)C3CC=CCC3)N(N(c3ccccc3)c3ccccc3)C2C1=O (stereo not given),0.411
8,O=C1O[C@@H](c2ccccc2)[C@@H](c2ccccc2)N2[C@@H](c3ccccc3OCCO)[C@]3(C(=O)Nc4ccccc43)[C@@H](C(=O)Nc3nc4ccccc4s3)[C@H]12,0.108
9,O=C1NC(=O)C2C1C=CC(C(O)c1cc(C(F)(F)F)cc(C(F)(F)F)c1)N2Nc1ccccn1 (stereo not given),0.274
10,O=C(N1CCCCC1)[C@]1(Cc2ccccc2)N=C(c2ccc(OCCCO)cc2)O[C@@H]1c1ccccc1,0.0931
11,CC(C)c1ccc(NN2C(C(O)c3ccc(B(O)O)cc3)C=CC3C(=O)N(c4ccccc4)C(=O)C32)cc1 (stereo not given),-0.355
12,NC(=O)NCC#Cc1ccc2c(c1)[C@]1(C(=O)N2)[C@H](c2ccc(O)cc2)N2[C@H](c3ccccc3)[C@H](c3ccccc3)OC(=O)[C@H]2[C@@H]1C(=O)O,-1.09
13,Cc1ccccc1C(O)C1C=CC2C(=O)N(c3ccccc3)C(=O)C2N1Nc1ccc(C(C)C)cc1 (stereo not given),0.262
14,COc1ccc(CCNC(=O)[C@@H]2c3ccccc3C(=O)N(Cc3ccccc3Cl)[C@H]2c2ccc(CO)cc2)cc1,0.147
15,O=C(NC1CC1)[C@@H]1c2ccccc2C(=O)N(Cc2ccccc2Cl)[C@H]1c1ccc(CO)cc1,0.697
16,Cc1nc2cc(Br)ccc2c(=O)o1,0.4
17,CCN(CC)c1ccc(N2CC=CC34O[C@@H]5C=CCCOC(=O)C5[C@H]3C(=O)N(CCCCCCO)[C@@H]4C2=O)cc1 (stereo not given in full),-0.395

# From PubChem BioAssay
